# PubChem BioAssay (NCI)
# The panel holds about 83,000 compounds, 20% with a hit somewhere; the sample as a whole holds those more often.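 Results are percent growth after 48 hours of single-concentration exposure. 100 means growth as in untreated cells, lower positive values show inhibition; negative values down to -100 show cell death.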 Values without a mark were called inactive. Active and inactive are the calls of the source.
# Test system: NCI/ADR-RES ovarian
# Experiment: NCI-60 one-dose screen, 48 h (100 = growth as untreated, 0 = no growth, -100 = all killed)
# Details: 10 µM unless noted
# Procedure: Growth inhibition of the NCI/ADR-RES human […] tumor cell line is measured as a screen for anti-cancer activity. Cells are grown in 96 well plates and exposed to the test compound for 48 hours. Compounds are tested at a single concentration, which is 10^-5 M for most compounds. The reported endpoint is percent growth (GI% or GIPRCNT), where numbers from 0 - 100% represent growth inhibition, and numbers from -100% - 0 represent cell death. For example, a value of 40 represents 60% growth inhibition. A value of 0 means no net growth occurred over the course of the experiment. A value of -40 indicates 40% of cells at the beginning of the experiment died by the end of the experiment. A value of -100 means all cells are dead at the end of the experiment.
# NCI-60 Human Tumor Cell Lines Screen was performed using the standard one-dose NCI protocol, which is described in more detail at https://dtp.cancer.gov/discovery_development/nci-60/default.htm.
# Compounds with GIPRCNT values below 10 were considered active. Activity score was based on GIPRCNT using the following formula: […]
# Score is 0 for GIPRCNT values of 100 or above, 50 for GIPRCNT values of 0, and 100 for GIPRCNT values of -100.
row,Structure (SMILES),growth
1,CC(=O)/C=C/c1cccc2c1C(=O)NC(C)(c1cc3cc(Br)ccc3oc1=O)N2 (stereo not given),32.9%
2,Clc1cccc(N/N=C/c2c[nH]c3ccc(Br)cc23)n1,2.49% (active)
3,Cn1cc(-c2cc(N)n3nc(-c4c[nH]c5ccccc45)cc3n2)c2cc(Br)cnc21,-44.6% (active)
4,COc1cc(C2CC(c3cc(OC)c(OC)c(OC)c3)=Nc3c(N)nc(N)nc3N2)ccc1Oc1nc(NCCO)nc(N2CCOCC2)n1 (stereo not given),97.6%
5,CN1CCN(/C(=N\c2sc(-c3ccccc3)nc2-c2ccccc2)c2ccccc2)CC1,90.4%
6,S=c1c2ccccc2nc2n1CCc1c-2[nH]c2ccccc12,49.6%
7,CN(C)CCCNC(=O)c1cc(NC(=O)c2cc(NC(=O)c3ccc(C#Cc4ccccc4)cc3)cn2C)cn1C,56.6%
8,COc1ccc(-c2nc3cc(C)ccc3n2CC(=O)N=Nc2c(O)[nH]c3ccc(OC)cc23)cc1,-56.1% (active)
9,COc1ccc(C(=O)/C=C/c2ccc(OCc3ccccc3)c(OC)c2)cc1OC,19.7%
10,Nc1cccc(SCc2cc3ccccc3[nH]c2=O)c1,67.8%
11,Cc1sc(C(NC(=O)OCCn2c([N+](=O)[O-])cnc2C)C(F)(F)Cl)nc1-c1ccc(OC(F)(F)F)cc1 (stereo not given),-78.6% (active)
12,CCN(CC)CCOc1ccc(Nc2ncc3cc(-c4ccc(O)c(C#N)c4)c(=O)n(C)c3n2)cc1,114%
13,COc1ccc2c(c1)c(-c1cc(N)n3nc(-c4cn(C)c5ccccc45)cc3n1)cn2C,-17.1% (active)
14,O=C(/C=C/c1ccc(-c2ccccc2)cc1)c1nc2ccccc2n1Cc1ccc(F)cc1,49.6%
15,NS(=O)(=O)c1ccc(N=Nc2c(O)n(CC(=O)Nc3ccccc3)c3ccccc23)cc1,64.3%
16,Cc1cc2nc3c4ccccc4n(CCCN(C)C)c3nc2cc1C,1.96% (active)
17,Cn1cc(-c2cc3nc(-c4cn(C)c5ncccc45)cc(N)n3n2)c2cc(Cl)ccc21,-43.6% (active)
18,COc1cccc(/C=C/c2nc3ccccc3c(=O)n2CC(=O)Nc2ccc(Cl)cc2)c1,69.3%
19,N=C1N=C(SCc2nc3ccccc3[nH]2)NC(=O)/C1=C/c1ccc(Cl)cc1,100%
20,O=C(COc1ccc(NC(=O)Nc2ccc(Cl)c(Cl)c2)cc1)N=Nc1c(O)[nH]c2ccccc12,80.8%

row,Structure (SMILES),growth
1,COc1ccc(-c2nc3ccc(C(=O)NN4C(=O)c5ccc([N+](=O)[O-])cc5C4=O)cc3[nH]2)cc1,102%
2,COc1ccc(C(=O)/C=C/c2cccnc2)cc1S(N)(=O)=O,69.1%
3,COc1ccc2[nH]c(=O)c(CSc3nccc(-c4ccc(OC)c(OC)c4)n3)cc2c1,23.6%
4,CC(=O)Nc1ccc(-n2cnc3cc(-c4ccc(O)cc4)ccc32)cc1C(F)(F)F,16.3%
5,COc1cc(OC)c2c3nc4cc(C)c(C)cc4nc3n(CCN(C)C)c2c1,3.26% (active)
6,CC1(c2cc3cc(Br)ccc3oc2=O)NC(=O)c2c(/C=C/C(=O)OC3CC4CCC3(C)C4(C)C)cccc2N1 (stereo not given),74%
7,COc1cc(C2CC(c3cc(OC)c(OC)c(OC)c3)=NN2c2ccccc2)ccc1OCc1ccc(C)cc1 (stereo not given),101%
8,COc1ccc2[nH]cc(-c3cc(N)n4nc(-c5cn(C)c6ccccc56)cc4n3)c2c1,-45.3% (active)
9,Clc1ccc(-c2ccc(OCCCN3CCN(c4ccncc4)CC3)cc2)cc1,49.7%
10,COc1ccc(-c2ccnc(SCc3cc4cc(OC)ccc4[nH]c3=O)n2)cc1,-11.4% (active)
11,CC(=O)Oc1ccccc1C(=O)[Se]C(=NC1CCCCC1)NC1CCCCC1,-63.3% (active)
12,Cc1ncsc1-c1ccc(CNC(=O)[C@@H]2C[C@@H](O)CN2C(=O)[C@@H](NC(=O)C2(F)CC2)C(C)(C)C)c(OCCOCCOCCOCCOc2nc(Nc3cc(S(C)(=O)=O)ccc3N[C@@H](c3cccc4c3OC(F)(F)O4)c3ncccc3Cl)nc(N3CCNCC3)n2)c1,103%
13,NS(=O)(=O)c1ccc(-n2cc(-c3cccc(NC(=O)c4cc(Cl)cc(Cl)c4)c3)nn2)cc1,92.7%
14,N#Cc1c(-c2ccc(Cl)cc2)nc2n[nH]c(-c3ccc(Cl)cc3)c2c1-c1ccc(C(F)(F)F)cc1,-24.5% (active)
15,Cn1cc(-c2cc3nc(-c4cn(C)c5ncccc45)cc(N)n3n2)c2ccccc21,31.2%
16,COc1cc2c(c(OC)c1OC)C(=O)CC(c1cccc(NC(=O)c3cc([N+](=O)[O-])ccc3Cl)c1)O2 (stereo not given),15%
17,Nc1nc(C(F)(F)F)cs1,104%
18,COc1ccc([C@H](C)Nc2nc(Cl)nc3ccccc23)cc1,21.5%
19,CC(C)CSc1nc(NCCc2c[nH]c3ccccc23)c(C#N)c(-c2ccc(F)cc2)n1,39.9%
20,COc1ccc(N2N=C(c3ccc4c(c3)OCO4)CC2c2cccc(NC(=O)CCNS(=O)(=O)c3ccc(Cl)cc3)c2)cc1 (stereo not given),71.3%
